Source: PubChem (several laboratories)
TAG inh: triacylglycerol accumulation inhibition; H9c2 cells, Nile Red lipid (TAG) fluorescence; cells loaded with 200 µM oleic acid; inhibition, % at 12.5 µM; 230,000 compounds, 0.66% hits; AID 651582;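 active = pattern-corrected inhibition of lipid staining of at least 50% with the nuclear-stain viability signal not falling by more than 50%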
FAS TE block: inhibitors of human fatty acid synthase thioesterase domain | recombinant FAS-TE, OMFH fluorogenic substrate, fluorescence endpoint | inhibition, % at 15 µM | 360,000 compounds, 0.67% hits | AID 602261;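 active = compounds whose normalised, plate-corrected inhibition of enzyme fluorescence in the single-dose primary screen is 50% or more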
m-calpain inh: inhibitors of pig calpain II. inhibition, % at 16 µM. 220,000 compounds, 0.37% hits. purified calpain II, fluorogenic peptide substrate, 30 min;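 active = inhibition above about 50%, limit read from the data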
aDG glyco act: increases alpha dystroglycan glycosylation; 360,000 compounds, 0.22% hits; Pro5-aDG cells, alpha-DG glycosylation AlphaScreen (IIH6); 0% Pro5, 100% B10-LARGE cell signal; activation, % at 10 µM;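 active = activation of at least 8% versus controls, or a plate z-score of at least 8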;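 note: Pro5 are CHO cells carrying HIG-tagged alpha-DG that lacks glycosylation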
Cardio protect: protects H9c2 cardiomyocytes from peroxide injury; H2O2 injury protection, ATPLite, 2 h; protection from H2O2 cell death, % at 20 µM; 360,000 compounds, 0.63% hits;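 active = compounds giving at least 50% protection of heart cells from peroxide-induced death in the single-dose screen, raw or plate-pattern-corrected value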
beta cell repl: MIN6 beta-cell proliferation induction | MIN6 cells proliferation, ATPlite luminescence, 48 h; cells starved in 0.2% serum; 100% = growth in 10% serum | AID 2380 | proliferation, % at 10 µM | 330,000 compounds, 0.29% hits;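 active = compounds whose signal lies at least 3.5 SD above the mean of all wells on their plate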
Each line names hits and unclear results; the compound was inactive in the other large screens. An excerpt weighted towards active compounds, which were near 2.3% of everything screened.

COc1ccc(C(=O)N/N=C/c2cc(Br)ccc2O)cc1OC	TAG inh 56, Cardio protect 60
CCOC(=O)c1sc2nc[nH]c(=O)c2c1C	none
O=C(N/N=C/c1cc(Br)cc(Br)c1O)c1cccc(N2CCCC2=O)c1	Cardio protect 52.2
Cc1nn(-c2ccccc2)c(N2CCCC2)c1/C=N/n1cnc2scc(-c3ccccc3)c2c1=O	Cardio protect 62
CC(=O)Nc1ccc(S(=O)(=O)NN=Cc2ccc(Cl)c(Cl)c2)cc1	none (no result: m-calpain inh, beta cell repl)
COc1cccc(NC(=O)CN(C)C(=O)CN2C(=O)NC(C)(c3ccc4ccccc4c3)C2=O)c1 (centres undefined)	none (no result: m-calpain inh)
CCOC(=O)C1=C(C)NC(=O)NC1c1ccc([N+](=O)[O-])o1 (centres undefined)	none
O=C(NC(c1ccc(-c2ccccc2)cc1)c1cnccn1)C1CCN(CCN2C(=O)c3ccccc3C2=O)CC1 (centres undefined)	none (no result: m-calpain inh, beta cell repl)
CCOC(=O)c1ccc(NC(=O)CCNC(=O)c2ccc([N+](=O)[O-])cc2)cc1	none (no result: TAG inh)
CC(C)CCCCCCCCCCCCC(=O)NCC(=O)NC1C(C)OC(Nc2ncnc3nc[nH]c23)C(O)C1O (centres undefined)	TAG inh 72 (no result: m-calpain inh, beta cell repl)
CCN(CC)CCCNc1nc2cc(OC)c(OC)cc2c2nc(-c3cccnc3)nn12	none
O=C(c1ccc([N+](=O)[O-])cc1)N(c1ccccn1)c1ccccn1	none
CCOC(=O)N1CCC(N2C(=O)c3ccccc3C2Nc2cc(OC)c(OC)c(OC)c2)CC1 (centres undefined)	Cardio protect 117.2
CN=c1sc2c(n1C)C(=O)c1ccccc1C2=O	aDG glyco act 13.0 (no result: m-calpain inh, beta cell repl)
CN1CCc2nc3ccccc3c(C(=O)OCC(=O)N(CCC#N)c3ccccc3)c2C1	Cardio protect 58.3
COc1cccc(-c2cnc3c(NC=O)cc(-c4ccccc4)cn23)c1	none (no result: m-calpain inh, beta cell repl)
Nc1cc2[nH]c(=O)c3ccccc3c2cc1Br	Cardio protect 62 (no result: m-calpain inh, beta cell repl)
CC(C)(C)C1CCC(CN2C(Nc3ccccc3)=NC[C@@H]2Cc2ccccc2)CC1 (some centres undefined)	TAG inh 113 (no result: m-calpain inh)
Nc1nc(-c2ccccc2)cc(N2CCCCC2)n1	TAG inh 76
N/C(=N\NC(=O)c1ccccc1)c1cc2ccccc2oc1=O	m-calpain inh 59
Nc1c(C(=O)NC2CC2)c2nc3ccccc3nc2n1-c1ccc2c(c1)OCO2	Cardio protect 77 (no result: TAG inh)
O=S(=O)(Cc1ccccc1)NCC1CCCN(Cc2ccc(F)c(F)c2)C1 (centres undefined)	m-calpain inh 64.6
COc1cccc(C(=O)NCCCNc2nc3cc(C)cc(C)c3cc2C#N)c1	none (no result: m-calpain inh, beta cell repl)
CCOc1ccccc1NC(=O)C1CCCN1S(=O)(=O)c1ccccc1C(F)(F)F (centres undefined)	none (no result: m-calpain inh)
Clc1ccccc1-c1nc(N/N=C/c2cccnc2)c2ccccc2n1	Cardio protect 78
CC1(C(=O)Nc2ccc(Cl)c(Cl)c2)CCN1CCc1ccccc1 (centres undefined)	none (no result: m-calpain inh, beta cell repl)
CSc1nsc(SC)c1C(=O)N1CCN(S(=O)(=O)c2ccc(C)cc2)C1C(C)C (centres undefined)	Cardio protect 83
O=C(N=Nc1c(O)[nH]c2ccc(Cl)cc12)c1cc(-c2cccs2)nc2ccccc12	m-calpain inh 89 (no result: TAG inh, beta cell repl)
Cc1ccc(NC2CCCN(C(=O)C3CCCC3)C2)cc1C (centres undefined)	none (no result: m-calpain inh)
Cc1ccc(-c2csc3nc[nH]c(=S)c23)cc1C	Cardio protect 79.8 (no result: TAG inh)
Cc1ccc(S(=O)(=O)NC(C(=O)N2CCOCCOCCOCC2)C(C)C)cc1 (centres undefined)	none (no result: TAG inh, m-calpain inh)
CC(=O)Oc1ccc2c(C)cc(=O)oc2c1	Cardio protect 61
Cc1cc(N(CCO)CCO)ccc1N=Nc1cc(F)ccc1F	TAG inh 73
NC(=O)c1ccc(NC(=O)COc2cccc3c2CCNC3=O)cc1	Cardio protect 79 (no result: m-calpain inh)
COc1cccc(CNC(=O)[C@@H]2CCCN2C(=O)[C@H]2CCCCN2C(=O)c2cccc3ccccc23)c1	none (no result: TAG inh, m-calpain inh, Cardio protect, beta cell repl)
CSc1nnc(NC(=O)c2cc3ccccc3oc2=O)s1	Cardio protect 55
CCCNC(=O)COC(=O)c1ccc(OCC(=O)Nc2ccccc2OC)c(OC)c1	none
O=C(c1cc([N+](=O)[O-])ccc1N1CCOCC1)N1CCCCC1	m-calpain inh 82 (no result: TAG inh)
C[C@H]1CN(S(=O)C(C)(C)C)[C@@H](CCO)/C1=C\c1ccccc1 (some centres undefined)	none (no result: m-calpain inh, beta cell repl)
